Values joined by “and” are separate entries in the source; they are usually repeats but may differ in a detail not shown here. Equal values may be shown once. Read-outs that look alike come from different tables or passages of the source.
Legend:
[1] = test system: T1, MST1; conditions: concentration: 1 μM, replicates: in singlicate, n = 1
T1 construct: gene STK4

[2] = test system: T2, MST2; conditions: concentration: 1 μM, replicates: in singlicate; n = 1
T2 construct: gene STK3

[3] = test system: T3, MST3; conditions: concentration: 1 μM, replicates: in singlicate, n = 1
T3 construct: gene STK24

[4] = test system: MST4; conditions: concentration: 1 μM, replicates: in singlicate, n = 1
[5] = test system: MTOR; conditions: concentration: 1 μM, replicates: in singlicate, n = 1
[6] = test system: MUSK; conditions: concentration: 1 μM, replicates: in singlicate, n = 1
[7] = test system: MYLK2; conditions: concentration: 1 μM, replicates: in singlicate, n = 1
[8] = test system: MYLK4; conditions: concentration: 1 μM, replicates: in singlicate, n = 1
[9] = test system: MYLK; conditions: concentration: 1 μM, replicates: in singlicate, n = 1
[10] = test system: MYO3A; conditions: concentration: 1 μM, replicates: in singlicate, n = 1
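Further: KINOMEscan kinase panel screen.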

| SMILES | %Inh [1] [%] | %Inh [2] [%] | %Inh [3] [%] | %Inh [4] [%] | %Inh [5] [%] | %Inh [6] [%] | %Inh [7] [%] | %Inh [8] [%] | %Inh [9] [%] | %Inh [10] [%] | %Inh ([1]; 1 µM) | %Inh ([3]; 1 µM) | %Inh ([4]; 1 µM) | %Inh ([5]; 1 µM) | %Inh ([7]; 1 µM) | %Inh ([8]; 1 µM) | %Inh ([9]; 1 µM) | %Inh ([10]; 1 µM) | %Inh ([6]; 1 µM) |
| --- | --- | --- | --- | --- | --- | --- | --- | --- | --- | --- | --- | --- | --- | --- | --- | --- | --- | --- | --- |
| O=c1cc(N2CCOCC2)nc2n(Cc3cccc(F)c3)ccn12 [GSK2297430] | 23 | 0 | 3 | 0 | 52 | 3 | 0 | 0 | 4 | 0 |  |  |  |  |  |  |  |  |  |
| Cc1c2ccc(N(C)c3ccnc(Nc4cccc(S(N)(=O)=O)c4)n3)cc2nn1Cc1ccccc1.Cl.Cl [GW787226] | 32 | 13 | 0 | 0 | 0 | 33 | 0 | 0 | 0 | 0 |  |  |  |  |  |  |  |  |  |
| COc1cc(Nc2nccc(N3CCC(NC(=O)c4cccc(NC(C)=O)c4)C3)n2)cc(OC)c1OC (stereo not shown) [GSK1379754] | 12 | 7 | 0 | 0 | 7 | 12 | 17 | 2 | 14 | 5 |  |  |  |  |  |  |  |  |  |
| Cc1cccc(Cn2ccn3c(=O)cc(N4CCOCC4)nc23)c1 [GSK2297542] | 7 | 0 | 23 | 0 | 17 | 2 | 4 | 6 | 41 | 11 |  |  |  |  |  |  |  |  |  |
| CN(C(=O)c1ccc(-c2cc(-c3c[nH]nc3-c3ccccn3)ccn2)cc1)C1CCOCC1 [GW810083] | 8 | 13 | 34 | 0 | 10 | 0 | 0 | 0 | 0 | 0 |  |  |  |  |  |  |  |  |  |
| CCn1cnc2c(N)ncnc21 [GW345098] | 8 | 7 | 20 | 0 | 0 | 2 | 2 | 7 | 29 | 12 |  |  |  |  |  |  |  |  |  |
| c1ccc(-c2cc(-c3c[nH]nc3-c3ccccn3)ccn2)cc1 [GW576604] | 0 | 0 | 0 | 0 | 10 | 0 | 3 | 0 | 6 | 18 |  |  |  |  |  |  |  |  |  |
| O=c1cc(N2CCOCC2)nc2n(Cc3cccc(C(F)(F)F)c3)ccn12 [GSK2297543] | 10 | 0 | 9 | 0 | 4 | 3 | 0 | 2 | 18 | 19 |  |  |  |  |  |  |  |  |  |
| CNc1ncnc2[nH]ncc12 [SKF-18355] | 36 | 0 | 0 | 0 | 17 | 14 | 3 | 5 | 0 | 0 |  |  |  |  |  |  |  |  |  |
| NCC(NC(=O)c1cc(-c2cn[nH]c2)c(-c2ccnc3[nH]ccc23)s1)c1ccccc1.O=C(O)C(F)(F)F.O=C(O)C(F)(F)F (stereo not shown) [GSK1325775] | 0 | 12 | 1 | 45 | 5 | 0 | 45 | 100 | 63 | 32 |  |  |  |  |  |  |  |  |  |
| Nc1nc(-c2ccc3c(N)n[nH]c3c2)cc(N2CCCC2)n1 [GSK2227430] | 0 | 0 | 0 | 0 | 0 | 0 | 0 | 2 | 9 | 0 |  |  |  |  |  |  |  |  |  |
| COCCNC(=O)c1ccc(-c2cc(C(=O)NC3CC3)cc(F)c2C)cc1 [GW868318] | 17 | 24 | 3 | 38 | 0 | 28 | 1 | 5 | 29 | 5 |  |  |  |  |  |  |  |  |  |
| Cl.Oc1cccc(Nc2ccnc3cc(-c4ccncc4)ccc23)c1 [GW494601] | 0 | 0 | 13 | 0 | 4 | 0 | 24 | 0 | 95.9 | 40 |  |  |  |  |  |  |  |  |  |
| CCc1ccnc(/C=C/c2n[nH]c3cc(Sc4ccccc4C(=O)NC)ccc23)c1 | 6 | 36 | 19 | 4 | 12 | 0 | 0 | 0 | 0 | 0 |  |  |  |  |  |  |  |  |  |
| O=C(c1ccc(-c2cc(-c3c[nH]nc3-c3ccccn3)ccn2)cc1)N1CCOCC1 [GW812171] | 4 | 0 | 0 | 0 | 17 | 0 | 0 | 26 | 0 | 6 |  |  |  |  |  |  |  |  |  |
| COc1ccc(COc2cc(-n3cnc4ccccc43)sc2C(N)=O)cc1 [GSK1024304] | 0 | 0 | 0 | 0 | 0 | 14 | 0 | 0 | 0 | 0 |  |  |  |  |  |  |  |  |  |
| NS(=O)(=O)c1cccc(-c2ccc3ncc(N4CCOCC4)nc3c2)c1 [GSK1535721] | 0 | 0 | 0 | 0 | 9 | 0 | 0 | 12 | 2 | 15 |  |  |  |  |  |  |  |  |  |

| SMILES | %Inh [1] [%] | %Inh [2] [%] | %Inh [3] [%] | %Inh [4] [%] | %Inh [5] [%] | %Inh [6] [%] | %Inh [7] [%] | %Inh [8] [%] | %Inh [9] [%] | %Inh [10] [%] | %Inh ([1]; 1 µM) | %Inh ([3]; 1 µM) | %Inh ([4]; 1 µM) | %Inh ([5]; 1 µM) | %Inh ([7]; 1 µM) | %Inh ([8]; 1 µM) | %Inh ([9]; 1 µM) | %Inh ([10]; 1 µM) | %Inh ([6]; 1 µM) |
| --- | --- | --- | --- | --- | --- | --- | --- | --- | --- | --- | --- | --- | --- | --- | --- | --- | --- | --- | --- |
| O=C(Nc1cccc(-c2nn3ncccc3c2-c2ccnc(Nc3cccc(C(F)(F)F)c3)n2)c1)c1c(F)cccc1F [GSK299495] | 9 | 23 | 0 | 0 | 17 | 26 | 0 | 0 | 11 | 41 |  |  |  |  |  |  |  |  |  |
| c1ccc(-c2n[nH]cc2-c2ccnc3ccccc23)nc1 [GW271431] | 5 | 13 | 2 | 0 | 9 | 15 | 12 | 24 | 20 | 31 |  |  |  |  |  |  |  |  |  |
| N#Cc1ccc(-c2cc(-c3c[nH]nc3-c3ccccn3)ccn2)cc1 [GW693028] | 4 | 0 | 0 | 0 | 14 | 0 | 0 | 0 | 8 | 15 |  |  |  |  |  |  |  |  |  |
| O=C(NOCC1CC1)c1ccc(F)c(F)c1Nc1ccc(I)cc1Cl | 0 | 0 | 4 | 0 | 28 | 0 | 0 | 0 | 0 | 0 |  |  |  |  |  |  |  |  |  |
| COc1cc2c(cc1OC[C@@H](O)CO)ncc1c3ccc(C#N)cc3[nH]c21 | 0 | 67 | 11 | 12 | 52 | 0 | 44 | 99 | 3 | 0 |  |  |  |  |  |  |  |  |  |
| Cc1ccc(C(=O)NCC(N)=O)cc1-n1c(C)cc(OCc2ccc(F)cc2F)c(Br)c1=O | 13 | 4 | 26 | 0 | 0 | 0 | 12 | 14 | 7 | 14 |  |  |  |  |  |  |  |  |  |
| O=C(NCCNc1ccnc(Nc2ccc(F)cc2)n1)Nc1ccccc1F [GSK1379880] | 0 | 0 | 0 | 0 | 10 | 5 | 1 | 0 | 9 | 0 |  |  |  |  |  |  |  |  |  |
| CC(=O)Nc1ccc(COc2ccc(Nc3ccnc4cc(-c5ccccn5)ccc34)cc2)cc1.Cl [GW440148] | 0 | 30 | 22 | 0 | 13 | 8 | 3 | 16 | 13 | 27 |  |  |  |  |  |  |  |  |  |
| CC(C)(CN)c1nc(-c2ccc(Cl)c(O)c2)c(-c2ccncc2)[nH]1.O=C(O)C(F)(F)F [SB-477794] |  | 0 |  |  |  | 0 |  |  |  |  | 0% and 11% | 0% and 1% | 11% and 1% | 35% and 17% | 0% and 5% | 0% and 6% | 1% and 21% | 25% and 59% |  |
| NS(=O)(=O)CCc1cccc(Nc2nccc(-c3c(-c4cccc(NC(=O)c5c(F)cccc5F)c4)nn4ccccc34)n2)c1 [GSK336735] | 94.9 | 74 | 13 | 0 | 8 | 40 | 0 | 0 | 14 | 26 |  |  |  |  |  |  |  |  |  |
| COC(=O)Nc1nc2cc(Oc3ccc(NC(=O)Nc4cc(F)ccc4F)cc3)ccc2[nH]1.Cl [GW701424] | 0 | 0 | 6 | 0 | 15 | 99.1 | 0 | 0 | 0 | 33 |  |  |  |  |  |  |  |  |  |
| NCCNS(=O)(=O)c1ccc(-c2ccnc3[nH]ccc23)cc1 [GSK977617] |  | 0 |  |  |  |  |  |  |  |  | 26% and 0% | 27% and 17% | 13% and 0% | 29% and 12% | 75% and 42% | 99.9% and 99.7% | 74% and 59% | 37% and 16% | 30% and 35% |
| COc1cc2c(cc1OCCN1CCN(C)CC1)ncc1c3ccc(C#N)cc3[nH]c21 | 0 | 30 | 36 | 0 | 38 | 0 | 72 | 75 | 26 | 0 |  |  |  |  |  |  |  |  |  |
| Fc1ccc(-c2ncn(CCCN3CCOCC3)c2-c2cccnc2)cc1 [SB-211743] | 12 | 40 | 0 | 0 | 0 | 20 | 1 | 0 | 0 | 0 |  |  |  |  |  |  |  |  |  |
| COc1ccc(S(=O)(=O)NC2CCN(c3cc(C)nc(Nc4cccc(C#N)c4)n3)CC2)cc1.O=C(O)C(F)(F)F [GSK1653539] | 0 | 0 | 13 | 0 | 28 | 0 | 0 | 0 | 3 | 17 |  |  |  |  |  |  |  |  |  |
| O=C(Nc1n[nH]c2cc(-c3cccc(F)c3)ccc12)C1CC1 [SB-735464] | 11 | 0 | 17 | 17 | 0 | 0 | 77 | 6 | 2 | 3 |  |  |  |  |  |  |  |  |  |
| Fc1ccc(-c2nn3c(OCC(F)(F)F)cccc3c2-c2ccncc2)cc1 [GW514784] | 0 | 0 | 12 | 0 | 35 | 0 | 1 | 0 | 15 | 72 |  |  |  |  |  |  |  |  |  |
